From the supplement of paper PMC3545927
Some of the results follow. The true hit rate is not given.

B1: FS-1058 (peptide)
chain: CARAERGPRSAGNASASA
B2: FS-1176 (peptide)
chain: CAVGKRQPRSAGNASASA
B3: FS-1078 (peptide)
chain: CASASRGPRSAGNASASA
B4: FS-705 (peptide)
chain: CAREYRGQRSAGNASASA
B5: FS-745 (peptide)
chain: CAAKARGPRSAGNASASA
B6: HC835 (peptide)
chain: CAATPPGSVTAGNASASA
B7: HC1075 (peptide)
chain: CAFVGAGLAGAGNASASA
B8: HC2047 (peptide)
chain: CAVVCCSFSYAGNASASA
B9: HC605 (peptide)
chain: CATKLLLAVFAGNASASA
B10: HC2566 (peptide)
chain: CASTPCSAHMAGNASASA
B11: HC281 (peptide)
chain: CAAMTPTVATAGNASASA
B12: FS-867 (peptide)
chain: CASASHKKRSAGNASASA
B13: FS-1574 (peptide)
chain: CATHSIKKRSAGNASASA
B14: FS-184 (peptide)
chain: CAQTSRNTRSAGNASASA
B15: FS-852 (peptide)
chain: CAQTSRSNRFAGNASASA
B16: FS-763 (peptide)
chain: CAERHRQTRSAGNASASA
B17: HC1997 (peptide)
chain: CASVCCSMSYAGNASASA
B18: HC2423 (peptide)
chain: CAAREVPCHRAGNASASA
B19: HC363 (peptide)
chain: CAPGAKQNVQAGNASASA
B20: HC569 (peptide)
chain: CASCGGVVLVAGNASASA
B21: HC1138 (peptide)
chain: CAQLLRRLHQAGNASASA
B22: FS-326 (peptide)
chain: CAFLSRRRRAAGNASASA
B23: FS-582 (peptide)
chain: CACLSRRRRAAGNASASA
B24: FS-1475 (peptide)
chain: CAQLLRRRRAAGNASASA
B25: FS-798 (peptide)
chain: CAHRSVRRRAAGNASASA
B26: FS-1613 (peptide)
chain: CASLLRERRAAGNASASA
B27: HC2214 (peptide)
chain: CAEVVTSKWVAGNASASA
B28: HC280 (peptide)
chain: CAWVAMTPTVAGNASASA
B29: HC50 (peptide)
chain: CATTPRSGSWAGNASASA
B30: HC612 (peptide)
chain: CAQASLLKVPAGNASASA
B31: HC673 (peptide)
chain: CALLAPITAYAGNASASA
B32: FS-2237 (peptide)
chain: CARSERSVILAGNASASA
B33: FS-931 (peptide)
chain: CAGYFRIRRGAGNASASA
B34: FS-1406 (peptide)
chain: CARSERNRRGAGNASASA
B35: FS-538 (peptide)
chain: CAHPQRKRRGAGNASASA
B36: FS-1122 (peptide)
chain: CAEVARLRRGAGNASASA
B37: FS-1076 (peptide)
chain: CARVQRLRRGAGNASASA
B38: HC1399 (peptide)
chain: CALQVLDSHYAGNASASA
B39: HC1416 (peptide)
chain: CALTPPHSAKAGNASASA
B40: HC2539 (peptide)
chain: CASTPCSPHLAGNASASA
B41: HC741 (peptide)
chain: CALKGSSGGPAGNASASA
B42: HC863 (peptide)
chain: CAAKLVALGIAGNASASA
B43: FS-3215 (peptide)
chain: CAVFKRDAHGAGNASASA
B44: HC904 (peptide)
chain: CARRGRTGRGAGNASASA
B45: FS-634 (peptide)
chain: CAYLNRKRRGAGNASASA
B46: FS-595 (peptide)
chain: CAHLVPVLRGAGNASASA
B47: FS-1578 (peptide)
chain: CAVFQRKRRGAGNASASA
B48: FS-1534 (peptide)
chain: CAICSRAARGAGNASASA
B49: FS-390 (peptide)
chain: CAYLHRVGRGAGNASASA
B50: FS-1523 (peptide)
chain: CAFSSRWGRGAGNASASA
B51: FS-541 (peptide)
chain: CAIKSRFGRGAGNASASA
B52: FS-1454 (peptide)
chain: CAFPMRGRRGAGNASASA

Molecular target: furin, P09958
Sequence (P09958 whole entry): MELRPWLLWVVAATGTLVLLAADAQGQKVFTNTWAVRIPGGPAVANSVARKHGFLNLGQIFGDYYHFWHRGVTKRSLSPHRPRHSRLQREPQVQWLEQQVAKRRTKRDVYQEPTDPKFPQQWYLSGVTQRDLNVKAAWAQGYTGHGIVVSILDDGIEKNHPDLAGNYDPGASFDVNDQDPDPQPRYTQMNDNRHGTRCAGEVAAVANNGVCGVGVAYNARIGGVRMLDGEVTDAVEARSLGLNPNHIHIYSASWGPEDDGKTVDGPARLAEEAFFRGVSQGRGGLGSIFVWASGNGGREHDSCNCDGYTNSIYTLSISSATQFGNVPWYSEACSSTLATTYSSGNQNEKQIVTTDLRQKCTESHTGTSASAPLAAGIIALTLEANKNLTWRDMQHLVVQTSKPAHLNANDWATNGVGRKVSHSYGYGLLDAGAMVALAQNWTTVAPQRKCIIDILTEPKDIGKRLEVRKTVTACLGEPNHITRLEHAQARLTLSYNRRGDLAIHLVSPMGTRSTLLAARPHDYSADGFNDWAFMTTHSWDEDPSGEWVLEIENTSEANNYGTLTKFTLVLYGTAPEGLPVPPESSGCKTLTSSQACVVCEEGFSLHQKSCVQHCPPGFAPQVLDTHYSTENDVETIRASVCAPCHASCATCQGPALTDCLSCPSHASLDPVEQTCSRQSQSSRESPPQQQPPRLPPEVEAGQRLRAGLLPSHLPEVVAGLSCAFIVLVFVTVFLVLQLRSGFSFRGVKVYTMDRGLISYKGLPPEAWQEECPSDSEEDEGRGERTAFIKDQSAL
Experiment: furin cleavage Z-score vs untreated control; higher = more cleavage, active = 3.5 or more, inactive = 1 or less, 8 variable residues between constant flanks
In short: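 To give the cleavage Z-score, log read counts were set against furin-free reactions, lowess-adjusted and scaled by median absolute deviation. These counts came from PCR adapter-tagged, sequenced DNA released when purified furin cut 8-mer peptides fused to a cDNA oligonucleotide and held on magnetic beads by their N-terminus. Digests were 0.01 ml, 1:10 enzyme:substrate, in 50 mM HEPES pH 7.5 with CaCl2 and NaCl, for 7.5, 15 or 30 min.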

| Sequence | furin cleavage Z-score (7.5 min) | furin cleavage Z-score (15 min) | furin cleavage Z-score (30 min) |
| --- | --- | --- | --- |
| B1 | 3.99 (active) | 4.52 (active) | 4.09 (active) |
| B2 | 10.8 (active) | 10.9 (active) | 8.62 (active) |
| B3 | 4.05 (active) | 4.67 (active) | 4.87 (active) |
| B4 | -0.292 (inactive) | 2.01 | 0.594 (inactive) |
| B5 | 11 (active) | 9.83 (active) | 7.42 (active) |
| B6 | -1.05 (inactive) | -0.0418 (inactive) | -0.602 (inactive) |
| B7 | -0.934 (inactive) | -0.739 (inactive) | -0.847 (inactive) |
| B8 | 0.639 (inactive) | -0.617 (inactive) | -0.397 (inactive) |
| B9 | 1.92 | 3.24 | 0.635 (inactive) |
| B10 | -0.903 (inactive) | 0.0563 (inactive) | 1.83 |
| B11 | 0.668 (inactive) | 1.6 | -0.149 (inactive) |
| B12 | 3 | 2.31 | 3.6 (active) |
| B13 | 8.84 (active) | 7.91 (active) | 7.4 (active) |
| B14 | 9.04 (active) | 11.5 (active) | 9.02 (active) |
| B15 | 0.217 (inactive) | -0.984 (inactive) | 0.464 (inactive) |
| B16 | 6.53 (active) | 6.61 (active) | 4.64 (active) |
| B17 | -0.28 (inactive) | -0.316 (inactive) | -0.657 (inactive) |
| B18 | 0.147 (inactive) | 1.34 | 1.67 |
| B19 | -0.22 (inactive) | -0.957 (inactive) | -0.643 (inactive) |
| B20 | -1.44 (inactive) | -0.138 (inactive) | -1.42 (inactive) |
| B21 | -0.809 (inactive) | 0.744 (inactive) | 0.327 (inactive) |
| B22 | 8.63 (active) | 7.91 (active) | 6.71 (active) |
| B23 | 9.75 (active) | 10.1 (active) | 8.23 (active) |
| B24 | 5.21 (active) | 3.72 (active) | 3.69 (active) |
| B25 | 4.59 (active) | 5.95 (active) | 5.68 (active) |
| B26 | -0.33 (inactive) | 1.11 | 0.57 (inactive) |

| Sequence | furin cleavage Z-score (7.5 min) | furin cleavage Z-score (15 min) | furin cleavage Z-score (30 min) |
| --- | --- | --- | --- |
| B27 | -0.244 (inactive) | -0.0853 (inactive) | -0.758 (inactive) |
| B28 | -0.409 (inactive) | 1.35 | 0.148 (inactive) |
| B29 | 0.195 (inactive) | -0.703 (inactive) | -1.47 (inactive) |
| B30 | -0.764 (inactive) | -0.112 (inactive) | 0.0537 (inactive) |
| B31 | -3.12 (inactive) | -1.42 (inactive) | -1.58 (inactive) |
| B32 | -0.162 (inactive) | 0.495 (inactive) | -1.51 (inactive) |
| B33 | 7.65 (active) | 7.42 (active) | 7.31 (active) |
| B34 | 12.7 (active) | 13.3 (active) | 9.9 (active) |
| B35 | 8.91 (active) | 10.4 (active) | 7.34 (active) |
| B36 | 0.497 (inactive) | 0.166 (inactive) | 1.11 |
| B37 | 6.03 (active) | 4.67 (active) | 4.95 (active) |
| B38 | 0.634 (inactive) | 0.79 (inactive) | -1.28 (inactive) |
| B39 | 0.524 (inactive) | 0.481 (inactive) | -0.0828 (inactive) |
| B40 | 2.23 | -1.13 (inactive) | 0.314 (inactive) |
| B41 | -0.0654 (inactive) | -1.8 (inactive) | -2.14 (inactive) |
| B42 | 0.999 (inactive) | -2.69 (inactive) | 0.907 (inactive) |
| B43 | -0.773 (inactive) | -0.315 (inactive) | 1.52 |
| B44 | -0.725 (inactive) | -0.224 (inactive) | -0.511 (inactive) |
| B45 | 9.69 (active) | 11.9 (active) | 7.89 (active) |
| B46 | 0.989 (inactive) | -0.535 (inactive) | -1.61 (inactive) |
| B47 | 12.4 (active) | 12.7 (active) | 9.42 (active) |
| B48 | -0.759 (inactive) | 0.0398 (inactive) | -0.381 (inactive) |
| B49 | 3.96 (active) | 5.69 (active) | 4.8 (active) |
| B50 | -2.35 (inactive) | 0.914 (inactive) | -0.211 (inactive) |
| B51 | 4.29 (active) | 4.38 (active) | 4.05 (active) |
| B52 | -0.221 (inactive) | -0.337 (inactive) | 0.17 (inactive) |
